14 targets from the supplement of paper PMC10849652 can be followed below.

Of roughly 8,800 targets only a part is listed; those with a hit were picked by preference. About 0.5% of all pairs of compound and target were hits. Values without a mark were called inactive.

Common to all, as to assay: log2 fold change, soluble protein after heating vs DMSO (PISA); higher = thermal stabilisation; K562 lysate, 10 uM; active = over 0.2 and 3.5 SD of the protein, either way, in both replicates (recomputed)
Compound in test [1]: NCC(=O)Nc1ccc(-n2nc(C(F)(F)F)cc2-c2ccc3c(ccc4ccccc43)c2)cc1
In a few lines:
(§1)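 Soluble protein was defined as the supernatant remaining after 21,000xg for 90 min, following pooling of heated aliquots and adjustment to 0.5% NP-40 at 4°C. Before that, crude K562 extract at 1 mg/mL protein in PBS pH 7.4 with 1 mM MgCl2 was treated with 10 μM compound for 30 min and heated for 3 min across 48°C-58°C. Quantification used TMTpro 16plex LC-MS/MS with channel sums equalised, and values are log-two fold changes in thermal stability relative to solvent controls from duplicates.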

Compound in the next test: O=C(CCCCCCC(=O)Nc1ccccc1)NO [vorinostat]
In a few lines: as §1

Compound in a further test: O=C(O)c1ccc2c(c1)nc(Nc1cccc(Cl)c1)c1ccncc12 [silmitasertib]
In a few lines:
as §1

Compound in test [2]: O=C1NC(=O)C(c2cnc3ccccn23)=C1c1cn2c3c(cc(F)cc13)CN(C(=O)N1CCCCC1)CC2
In a few lines: as §1

Compound in the next test: c1cn2cc(-c3ccc4cn[nH]c4c3)nc(Nc3ccc(N4CCOCC4)cc3)c2n1 [entospletinib]
The gist of the method:
as §1

UniProt P35250, sequence (P35250 whole entry, looked up): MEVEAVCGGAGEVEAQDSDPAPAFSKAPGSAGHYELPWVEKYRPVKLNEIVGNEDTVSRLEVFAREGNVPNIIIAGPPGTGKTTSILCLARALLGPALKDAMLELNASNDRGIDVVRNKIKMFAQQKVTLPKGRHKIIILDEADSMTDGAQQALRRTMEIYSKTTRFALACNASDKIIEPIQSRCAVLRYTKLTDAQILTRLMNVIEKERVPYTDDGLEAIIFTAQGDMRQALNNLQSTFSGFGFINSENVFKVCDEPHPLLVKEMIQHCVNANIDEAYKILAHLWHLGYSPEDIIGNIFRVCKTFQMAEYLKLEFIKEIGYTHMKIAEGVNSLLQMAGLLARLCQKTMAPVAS
UniProt Q9BXT8, sequence (Q9BXT8 whole entry, looked up): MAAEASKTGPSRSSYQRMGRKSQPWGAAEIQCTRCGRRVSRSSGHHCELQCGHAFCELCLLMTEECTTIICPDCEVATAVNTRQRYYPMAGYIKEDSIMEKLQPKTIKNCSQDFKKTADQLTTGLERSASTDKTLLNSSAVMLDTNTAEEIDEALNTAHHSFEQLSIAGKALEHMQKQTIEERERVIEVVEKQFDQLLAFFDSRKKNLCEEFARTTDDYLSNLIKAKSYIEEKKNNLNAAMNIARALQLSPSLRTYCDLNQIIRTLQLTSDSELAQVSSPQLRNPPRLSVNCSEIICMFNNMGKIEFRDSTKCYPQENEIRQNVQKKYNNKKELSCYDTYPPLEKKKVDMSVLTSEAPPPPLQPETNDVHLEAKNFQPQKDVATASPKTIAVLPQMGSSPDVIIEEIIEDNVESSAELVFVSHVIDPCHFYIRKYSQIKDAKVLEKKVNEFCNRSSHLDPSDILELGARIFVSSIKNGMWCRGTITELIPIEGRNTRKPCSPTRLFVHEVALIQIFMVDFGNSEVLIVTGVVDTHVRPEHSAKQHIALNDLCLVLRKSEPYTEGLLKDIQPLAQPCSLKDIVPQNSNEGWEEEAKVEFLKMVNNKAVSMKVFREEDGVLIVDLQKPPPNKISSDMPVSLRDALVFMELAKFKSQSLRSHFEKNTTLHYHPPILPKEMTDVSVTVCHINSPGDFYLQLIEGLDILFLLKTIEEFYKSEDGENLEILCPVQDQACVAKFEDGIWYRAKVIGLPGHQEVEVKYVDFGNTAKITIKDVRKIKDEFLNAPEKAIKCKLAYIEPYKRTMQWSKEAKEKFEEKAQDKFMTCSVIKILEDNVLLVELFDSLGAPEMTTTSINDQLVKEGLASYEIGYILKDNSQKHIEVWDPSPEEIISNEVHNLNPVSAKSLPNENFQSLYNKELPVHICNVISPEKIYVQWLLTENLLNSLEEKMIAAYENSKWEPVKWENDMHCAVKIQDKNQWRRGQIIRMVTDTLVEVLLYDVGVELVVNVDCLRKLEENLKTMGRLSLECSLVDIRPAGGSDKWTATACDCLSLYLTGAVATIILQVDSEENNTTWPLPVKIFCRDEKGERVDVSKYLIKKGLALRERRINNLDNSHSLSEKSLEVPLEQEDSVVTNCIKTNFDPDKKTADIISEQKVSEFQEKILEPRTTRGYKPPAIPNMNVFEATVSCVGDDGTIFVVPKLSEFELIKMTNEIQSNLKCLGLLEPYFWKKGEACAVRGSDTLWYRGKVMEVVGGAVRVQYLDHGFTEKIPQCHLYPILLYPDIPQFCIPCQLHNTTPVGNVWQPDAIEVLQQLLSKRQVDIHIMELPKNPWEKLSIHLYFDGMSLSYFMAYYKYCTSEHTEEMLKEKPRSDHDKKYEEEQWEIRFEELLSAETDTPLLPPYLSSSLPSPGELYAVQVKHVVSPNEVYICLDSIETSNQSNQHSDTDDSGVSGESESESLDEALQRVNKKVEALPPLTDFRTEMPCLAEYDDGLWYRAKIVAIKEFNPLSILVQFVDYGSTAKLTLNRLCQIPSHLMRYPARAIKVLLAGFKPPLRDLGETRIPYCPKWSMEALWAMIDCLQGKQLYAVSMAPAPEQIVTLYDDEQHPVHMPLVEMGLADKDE
UniProt Q9P0P0, sequence (Q9P0P0 whole entry, looked up): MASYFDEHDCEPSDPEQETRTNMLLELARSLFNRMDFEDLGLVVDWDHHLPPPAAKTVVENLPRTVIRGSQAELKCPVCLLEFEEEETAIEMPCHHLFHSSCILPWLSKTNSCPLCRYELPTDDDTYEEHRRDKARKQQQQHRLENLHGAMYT
UniProt Q5TBB1, sequence (Q5TBB1 whole entry, looked up): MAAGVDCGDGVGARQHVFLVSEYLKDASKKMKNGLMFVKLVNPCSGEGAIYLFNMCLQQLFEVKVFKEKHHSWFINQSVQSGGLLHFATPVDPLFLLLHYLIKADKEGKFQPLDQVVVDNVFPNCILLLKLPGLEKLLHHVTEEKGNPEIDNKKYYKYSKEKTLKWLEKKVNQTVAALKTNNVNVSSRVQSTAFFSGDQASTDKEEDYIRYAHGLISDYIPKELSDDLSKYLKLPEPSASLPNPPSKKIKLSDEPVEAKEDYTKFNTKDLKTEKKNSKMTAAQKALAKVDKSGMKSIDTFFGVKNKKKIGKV
UniProt Q96LT9, sequence (Q96LT9 whole entry, looked up): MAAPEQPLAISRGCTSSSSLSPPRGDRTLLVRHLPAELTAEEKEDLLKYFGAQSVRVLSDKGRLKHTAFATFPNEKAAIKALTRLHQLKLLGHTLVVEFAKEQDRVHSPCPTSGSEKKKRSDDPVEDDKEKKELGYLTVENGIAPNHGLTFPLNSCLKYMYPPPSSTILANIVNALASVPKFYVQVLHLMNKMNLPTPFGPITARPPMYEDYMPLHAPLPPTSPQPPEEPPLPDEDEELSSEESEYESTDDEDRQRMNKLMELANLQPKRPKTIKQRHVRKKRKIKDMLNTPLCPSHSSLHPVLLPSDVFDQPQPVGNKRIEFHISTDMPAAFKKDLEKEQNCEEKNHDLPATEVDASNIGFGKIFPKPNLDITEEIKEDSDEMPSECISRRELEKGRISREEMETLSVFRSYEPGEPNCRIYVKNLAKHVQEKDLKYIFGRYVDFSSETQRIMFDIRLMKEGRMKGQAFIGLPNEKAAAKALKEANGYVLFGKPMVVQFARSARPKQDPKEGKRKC
UniProt Q6PCD5, sequence (Q6PCD5 whole entry, looked up): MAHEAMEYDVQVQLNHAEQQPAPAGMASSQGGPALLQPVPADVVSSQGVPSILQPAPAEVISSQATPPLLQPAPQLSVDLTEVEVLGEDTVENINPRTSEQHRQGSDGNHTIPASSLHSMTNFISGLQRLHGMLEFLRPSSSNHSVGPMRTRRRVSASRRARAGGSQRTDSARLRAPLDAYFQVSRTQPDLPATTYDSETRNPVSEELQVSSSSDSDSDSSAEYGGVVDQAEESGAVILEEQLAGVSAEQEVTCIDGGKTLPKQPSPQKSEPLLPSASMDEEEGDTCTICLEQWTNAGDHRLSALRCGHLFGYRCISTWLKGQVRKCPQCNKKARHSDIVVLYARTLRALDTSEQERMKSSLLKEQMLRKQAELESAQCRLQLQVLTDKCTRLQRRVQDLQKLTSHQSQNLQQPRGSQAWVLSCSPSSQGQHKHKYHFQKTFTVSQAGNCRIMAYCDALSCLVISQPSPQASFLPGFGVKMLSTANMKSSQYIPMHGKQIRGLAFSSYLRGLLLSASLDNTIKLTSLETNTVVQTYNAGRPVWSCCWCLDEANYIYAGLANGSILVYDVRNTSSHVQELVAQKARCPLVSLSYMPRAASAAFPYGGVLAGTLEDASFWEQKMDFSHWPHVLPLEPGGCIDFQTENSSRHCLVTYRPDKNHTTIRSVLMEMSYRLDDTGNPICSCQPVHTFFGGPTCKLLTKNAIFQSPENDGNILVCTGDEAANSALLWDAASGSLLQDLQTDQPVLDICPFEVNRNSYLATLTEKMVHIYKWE
UniProt Q9H1K0, sequence (Q9H1K0 whole entry, looked up): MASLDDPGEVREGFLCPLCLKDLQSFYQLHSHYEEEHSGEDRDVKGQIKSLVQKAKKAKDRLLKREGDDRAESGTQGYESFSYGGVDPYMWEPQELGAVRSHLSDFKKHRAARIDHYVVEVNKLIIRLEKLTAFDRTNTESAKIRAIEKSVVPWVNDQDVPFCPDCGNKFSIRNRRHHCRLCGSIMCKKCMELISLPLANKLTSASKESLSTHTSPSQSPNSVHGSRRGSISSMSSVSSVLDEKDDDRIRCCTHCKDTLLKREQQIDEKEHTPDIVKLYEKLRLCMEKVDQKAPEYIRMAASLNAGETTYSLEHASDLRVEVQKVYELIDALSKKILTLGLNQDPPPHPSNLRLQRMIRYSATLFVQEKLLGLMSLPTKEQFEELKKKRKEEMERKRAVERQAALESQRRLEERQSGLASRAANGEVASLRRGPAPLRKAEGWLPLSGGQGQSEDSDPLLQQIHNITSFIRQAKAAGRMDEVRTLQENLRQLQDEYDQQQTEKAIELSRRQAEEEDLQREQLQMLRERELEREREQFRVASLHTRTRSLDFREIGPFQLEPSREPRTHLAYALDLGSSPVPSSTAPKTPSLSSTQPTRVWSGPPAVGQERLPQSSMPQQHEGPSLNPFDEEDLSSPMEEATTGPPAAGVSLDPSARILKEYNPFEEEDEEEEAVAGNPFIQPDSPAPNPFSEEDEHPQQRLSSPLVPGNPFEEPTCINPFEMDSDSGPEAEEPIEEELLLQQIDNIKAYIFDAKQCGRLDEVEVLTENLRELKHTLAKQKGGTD
UniProt Q9BWG6, sequence (Q9BWG6 whole entry, looked up): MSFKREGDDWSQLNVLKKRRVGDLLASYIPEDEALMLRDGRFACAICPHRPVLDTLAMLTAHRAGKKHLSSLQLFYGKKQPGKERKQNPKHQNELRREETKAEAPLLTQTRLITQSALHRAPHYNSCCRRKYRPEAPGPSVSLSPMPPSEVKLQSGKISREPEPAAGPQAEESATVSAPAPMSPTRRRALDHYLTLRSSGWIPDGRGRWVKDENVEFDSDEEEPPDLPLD

Consider RFWD3 (UniProt Q6PCD5), for which the log2 fold change in test [1] is 0.089; with vorinostat it was -0.444 (active); with silmitasertib, 0.061; in test [2] it was -0.027; with entospletinib, 0.043.

As for RYR1 (UniProt P21817), the log2 fold change in the test with vorinostat is 0.066; in the test with silmitasertib it was -0.017; in test [2], -0.069; in the test with entospletinib it was 0.101.

Consider RTTN (UniProt Q86VV8), for which the log2 fold change in test [1] was -0.14; with vorinostat, -0.607 (active); with silmitasertib, 0.138; in the test with entospletinib, 0.053.

Consider RFC2 (UniProt P35250), for which the log2 fold change was -0.027 in test [1]; -0.506 (active) with vorinostat; 0.043 with silmitasertib; -0.017 in test [2]; 0.004 with entospletinib.

As to RBM45 (UniProt Q8IUH3), the log2 fold change in test [2] was 0.093.

Turning to RNASEH2B (UniProt Q5TBB1), the log2 fold change in test [1] is -0.016; with vorinostat, -0.377 (active); with silmitasertib, 0.054; in test [2] it was -0.064; with entospletinib, 0.011.

In the case of RNF181 (UniProt Q9P0P0), the log2 fold change in test [1] was -0.014; in the test with vorinostat, 0.101; with silmitasertib, -0.019; in test [2], -0.023; in the test with entospletinib, -0.24 (active).

Take SCNM1 (UniProt Q9BWG6): the log2 fold change is -0.13 with vorinostat, -0.102 in the test with silmitasertib, -0.082 in test [2] and 0.092 with entospletinib.

Regarding RBM4 isoform 3 (UniProt Q9BWF3), in test [2], the log2 fold change was -0.099.

On to RAD17 (UniProt O75943), for which the log2 fold change was -0.044 in test [1], -0.052 in test [2] and -0.039 with entospletinib.

For RBSN (UniProt Q9H1K0), the log2 fold change in test [1] was 0.039; with vorinostat, 0.035; with silmitasertib, -0.032; in test [2], -0.026; with entospletinib, -0.088.

For the target RNF40 (UniProt O75150), the log2 fold change is 0.015 in test [1]; -0.237 (active) with vorinostat; 0.032 in the test with silmitasertib; -0.007 in test [2]; -0.022 with entospletinib.

As for RNF17 (UniProt Q9BXT8), the log2 fold change was -0.016 with vorinostat, -0.021 in the test with silmitasertib, -0.106 in test [2] and 0.107 in the test with entospletinib.

RNPC3 (UniProt Q96LT9): the log2 fold change with vorinostat was -0.488 (active); in the test with silmitasertib, 0.145; in test [2], 0.036.
